Measured values published in PubChem BioAssay AID2330 (Broad Institute, 2010).
Hit rate of the full screen: of about 37,000 compounds, about 2,800 (7.6%) were called active. Inconclusive results (about 1%) are left out. This is one part of a sample in which actives are shown more often than they occur. Values without a mark were called inactive. Rule as the data show it: active = inhibition above about 80%; inconclusive = no clear call, values can overlap the other calls; inactive = below that.

assay: NOMO-1 AML cell viability reduction, primary screen, STK33 inhibitor project, CellTiter-Glo luminescence (AID 2330); settings: NOMO-1 AML viability, 72 h, stronger effect = higher value, concentration not given here

Row | Compound | inhibition
1 | C[C@@H]1CN([C@@H](C)CO)C(=O)c2cccc(NC(=O)c3ccc(-c4nccs4)cc3)c2O[C@@H]1CN(C)Cc1ccncc1 | 35.3%
2 | Cc1ccc(NC(=O)C2C3C=CC(C3)C2C(=O)O)cc1 (stereo not given) | -5.27%
3 | Cc1ccccc1OCC(=O)Nc1cc(-c2nc3ccccc3s2)c(Cl)cc1Cl | 6.92%
4 | Oc1c(Cl)cc(Cl)c(Cl)c1Cc1c(O)c(Cl)cc(Cl)c1Cl | 107% (active)
5 | C[C@@H]1CN([C@@H](C)CO)C(=O)c2cc(NS(=O)(=O)c3ccccc3)ccc2O[C@H]1CN(C)CC1CC1 | -13.4%
6 | COc1ccc(NC(=O)Nc2ccc3c(c2)CC(=O)N([C@@H](C)CO)C[C@@H](C)[C@@H](CN(C)Cc2ccc(C(F)(F)F)cc2)O3)cc1 | 101% (active)
7 | COc1cc(O)c2c(=O)c(O[C@@H]3O[C@@H](CO)[C@H](O)[C@H]3O[C@@H]3O[C@@H](C)[C@H](O)[C@@H](O)[C@H]3O)c(-c3ccc(O)cc3)oc2c1 | 16.7%
8 | O=C(CSc1nc2ccccc2o1)Nc1ccccn1 | 2.56%
9 | CC1CCCCC1NC(=O)CSc1nnc(N)s1 (stereo not given) | 13.1%
10 | O=C(CSc1ncnc2sc3c(c12)CCCC3)Nc1ccc(F)c(Cl)c1 | -1.63%
11 | Cc1ccc(S(=O)(=O)Nc2ccc3c(c2)C(=O)N([C@@H](C)CO)C[C@@H](C)[C@@H](CN(C)Cc2ccncc2)O3)cc1 | 22.8%
12 | C[C@@H]1CN([C@@H](C)CO)C(=O)Cc2cc(NC(=O)C3CCCCC3)ccc2O[C@@H]1CN(C)C(=O)Nc1ccc(C(F)(F)F)cc1 | 37.5%
13 | COc1ccc(NC(=O)Nc2ccc3c(c2)C(=O)N([C@H](C)CO)C[C@H](C)[C@@H](CN(C)C(=O)NC2CCCCC2)OCCCC[C@@H](C)O3)cc1 | -9.45%
14 | CN1C(=O)C(Cc2ccccc2)(Cc2ccccc2)c2ccccc21 | 96.7% (active)
15 | COC(=O)CSc1nnc(-c2ccc(Cl)cc2)n1-c1ccc(Br)cc1 | 95.1% (active)
16 | O=C(CSc1nnc2c(n1)[nH]c1ccccc12)Nc1cccc(C(F)(F)F)c1 | 112% (active)
17 | CC(C)(C)c1nc(=S)[nH][nH]1 | 17.3%
18 | Cc1cccc(C)c1NC(=O)C(C)N(c1ccc(Cl)cc1)S(C)(=O)=O (stereo not given) | -16.6%
19 | COc1ccc(CN(C)C[C@@H]2Oc3ccc(NC(=O)Nc4ccc5c(c4)OCO5)cc3CC(=O)N([C@H](C)CO)C[C@H]2C)cc1 | 8.79%
20 | COc1c(C)c2c(c(O)c1C/C=C(\C)CCC(=O)O)C(=O)OC2 | 139% (active)
21 | Cc1cc(Cl)ccc1NC(=O)CN(c1ccc(Cl)c(Cl)c1)S(C)(=O)=O | 16%
22 | Oc1ccc(CN2CCCC2)c2cccnc12 | 141% (active)

Row | Compound | inhibition
23 | CC(C)NC(=O)N(C)C[C@H]1Oc2c(NS(=O)(=O)c3cccs3)cccc2C(=O)N([C@H](C)CO)C[C@H]1C | -11.8%
24 | C[C@@H]1CN([C@H](C)CO)C(=O)Cc2cc(NC(=O)Cn3cnnn3)ccc2O[C@H]1CN(C)Cc1ccc(C(F)(F)F)cc1 | -4.05%
25 | C[C@@H]1CN([C@@H](C)CO)C(=O)c2cc(NS(=O)(=O)c3cn(C)cn3)ccc2O[C@@H]1CN(C)Cc1ccc(C(=O)Nc2ccccc2N)cc1 | 5.34%
26 | C[C@H]1CN([C@@H](C)CO)C(=O)c2cc(NC(=O)Cc3cn(C)c4ccccc34)ccc2O[C@@H]1CN(C)Cc1ccc(Cl)c(Cl)c1 | 87.6% (active)
27 | C[C@H]1CN([C@@H](C)CO)C(=O)c2cc(NC(=O)Cn3cnnn3)ccc2O[C@H]1CN(C)Cc1ccc(C(=O)O)cc1 | 30.7%
28 | COc1ccc(S(=O)(=O)Nc2ccc3c(c2)C(=O)N([C@@H](C)CO)C[C@H](C)[C@@H](CN(C)Cc2ccc(C(F)(F)F)cc2)O3)cc1 | 33.8%
29 | CCn1c(SCC(=O)Nc2cc(Cl)ccc2OC)nnc1-c1ccc(Br)cc1 | 25%
30 | COc1cc(NC(=O)COc2cc(C)c(Br)c(C)c2)c(OC)cc1Cl | 6.99%
31 | Cc1ccc2c(c1)CCCN2S(=O)(=O)c1cc(OCC(N)=O)c(C)cc1Cl | 93.4% (active)
32 | CC(=O)Nc1ccc(Nc2c3c4c(cccc4[nH]c2=O)C(=O)c2ccccc2-3)cc1 | 115% (active)
33 | O=C(CSc1nc2sc3c(c2c(=O)[nH]1)CCC3)Nc1ccccc1C(F)(F)F | 26%
34 | Cc1cc(C)cc(OCC(=O)Nc2cccc(-c3nnc(-c4ccccc4)o3)c2)c1 | 42.7%
35 | Cc1noc(C)c1NC(=O)Nc1ccc2c(c1)C(=O)N([C@@H](C)CO)C[C@H](C)[C@@H](CN(C)C)O2 | 17.2%
36 | O=C(CSc1nnc(-c2ccccc2)n1-c1ccc(Cl)cc1)Nc1ccc(Cl)cc1 | 83.3% (active)
37 | CCOc1ccc(NC(=O)C2CC(=O)n3c(nc4ccccc43)N2)cc1 (stereo not given) | 2.2%
38 | C[C@H]1CN([C@@H](C)CO)C(=O)c2cc(NC(=O)c3ccncc3)ccc2O[C@H]1CN(C)Cc1ccc(C(=O)Nc2ccccc2N)cc1 | 107% (active)
39 | C[C@H]1CN([C@@H](C)CO)C(=O)Cc2cc(NC(=O)C3CC3)ccc2O[C@H]1CN(C)S(=O)(=O)c1ccc(Cl)cc1 | 125% (active)
40 | C[C@@H]1CN([C@H](C)CO)C(=O)Cc2cc(NS(=O)(=O)c3cccs3)ccc2O[C@@H]1CN(C)Cc1ccc(C(=O)O)cc1 | -19.7%
41 | O=C(CSc1nnc(-c2ccccc2)c(-c2ccccc2)n1)Nc1ccccc1 | 1.52%
42 | C[C@@H]1CN([C@H](C)CO)C(=O)c2cccc(NC(=O)c3cnccn3)c2O[C@@H]1CN(C)Cc1ccncc1 | 13.1%
43 | Cc1ccc(Cn2c(NCc3nc4ccccc4n3C)nc3ccccc32)cc1 | 7.82%
44 | O=C(CC(=O)c1ccccc1O)c1ccccc1 | 42.5%

Row | Compound | inhibition
45 | COC(=O)c1cc(OC)c(OC)cc1NC(=O)COc1ccccc1Cl | -12.9%
46 | C[C@H]1CN([C@@H](C)CO)C(=O)c2cccc(NC(=O)Nc3ccccc3)c2O[C@H]1CN(C)Cc1ccc(Oc2ccccc2)cc1 | 18.8%
47 | Cc1ccc(S(=O)(=O)N(C)C[C@H]2Oc3ccc(NC(=O)Nc4cccc5ccccc45)cc3CC(=O)N([C@H](C)CO)C[C@H]2C)cc1 | 23.8%
48 | COc1ccccc1NC(=O)c1ccc(OCC(=O)O)cc1 | -18.7%
49 | O=C(c1cc2ccccc2oc1=O)N(Cc1ccc(F)cc1)Cc1ccco1 | -0.0617%
50 | Cc1ccc(S(=O)(=O)NCC(=O)N2CCN(c3ccccn3)CC2)cc1 | -2.49%
51 | Cc1sc2ncnc(SCC(=O)Nc3ccccc3)c2c1-c1ccccc1 | 26.6%
52 | C[C@@H]1CN([C@H](C)CO)C(=O)Cc2cc(NC(=O)CCN3CCOCC3)ccc2O[C@H]1CN(C)C | 13.7%
53 | Cn1c(Cc2csc(N)n2)nnc1SC/C=C/c1ccccc1 | 23.5%
54 | C[C@H](CO)N1C[C@H](C)[C@@H](CN(C)Cc2ccc(Cl)c(Cl)c2)Oc2c(NC(=O)Nc3ccccc3)cccc2C1=O | 59.3%
55 | C[C@@H]1CN([C@H](C)CO)C(=O)Cc2cc(NC(=O)Cc3cn(C)c4ccccc34)ccc2O[C@@H]1CN(C)Cc1ccc(C(F)(F)F)cc1 | 112% (active)
56 | COc1ccc(-c2cc(C(F)(F)F)n3nc(C(=O)NCCCN4CCOCC4)cc3n2)cc1OC | 2.66%
57 | OC(c1nc2ccccc2[nH]1)C(O)C(O)C(O)c1nc2ccccc2[nH]1 (stereo not given) | -2.04%
58 | COC(=O)c1ccccc1NC(=O)CN(c1ccc2c(c1)OCCO2)S(C)(=O)=O | -1.24%
59 | COc1ccc(OC)c(NC(=O)Cn2cc(C(=O)C3CC3)c3ccccc32)c1 | -2.38%
60 | C[C@@H]1CN([C@@H](C)CO)C(=O)c2cc(NC(=O)Cc3ccccc3)ccc2O[C@H]1CN(C)Cc1ccc(Cl)c(Cl)c1 | 54.8%
61 | C[C@@H]1CN([C@@H](C)CO)C(=O)c2cc(NC(=O)c3ccncc3)ccc2O[C@H]1CN(C)Cc1ccc(C(=O)O)cc1 | 19.8%
62 | Cc1noc(C)c1NC(=O)Nc1ccc2c(c1)C(=O)N([C@H](C)CO)C[C@@H](C)[C@@H](CN(C)Cc1ccccc1)O2 | -0.997%
63 | O=c1[nH]c(CSCCO)nc2c1C1(CCCCC1)Cc1ccccc1-2 | 8.91%
64 | C[C@H]1CN([C@@H](C)CO)C(=O)c2cc(NC(=O)Cc3cn(C)c4ccccc34)ccc2O[C@H]1CN(C)CC1CCCCC1 | 15%
65 | O=C(CS(=O)(=O)Cc1ccccc1)Nc1cccnc1 | 4.64%
